D1 allo mod: allosterically modulates the human D1 dopamine receptor | P21728 | HEK293 D1, CRE-luciferase, dopamine EC30 potentiation; actives deviate in either direction | actives 5.9% (n = 58,000) | B-score at 10 µM | AID 641;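 active = luminescence count or its row- and column-corrected plate score outside the 99.7% band of the plate's sample wells, on either side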
CYP2C9 act: increases human cytochrome P450 2C9 activity; activation factor at 5 µM; recombinant CYP2C9, luciferin-H conversion, luminescence; active compounds read high; factor 1 = untreated enzyme, 0 = blocked; actives 1.4% (n = 96,000);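 active = activation factor of 2 or more for CYP2C9 at a 5 µM dose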;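 also: 0 = sulfaphenazole-blocked wells and 1 = vehicle-only wells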
CYP2C19 activ: activators of human cytochrome P450 2C19. P33261. activation factor at 5 µM. 96,000 tested, under 10 active. recombinant CYP2C19, luciferin-H EGE luminescence; active compounds read high; 0 = fully inhibited enzyme, 1 = untreated enzyme;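 active = activation factor of at least 2 at 5 µM in the primary screen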;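 also: 0 = wells with 2.5 mM tranylcypromine and 1 = vehicle-only wells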
Target sequence (P33261 whole entry, looked up): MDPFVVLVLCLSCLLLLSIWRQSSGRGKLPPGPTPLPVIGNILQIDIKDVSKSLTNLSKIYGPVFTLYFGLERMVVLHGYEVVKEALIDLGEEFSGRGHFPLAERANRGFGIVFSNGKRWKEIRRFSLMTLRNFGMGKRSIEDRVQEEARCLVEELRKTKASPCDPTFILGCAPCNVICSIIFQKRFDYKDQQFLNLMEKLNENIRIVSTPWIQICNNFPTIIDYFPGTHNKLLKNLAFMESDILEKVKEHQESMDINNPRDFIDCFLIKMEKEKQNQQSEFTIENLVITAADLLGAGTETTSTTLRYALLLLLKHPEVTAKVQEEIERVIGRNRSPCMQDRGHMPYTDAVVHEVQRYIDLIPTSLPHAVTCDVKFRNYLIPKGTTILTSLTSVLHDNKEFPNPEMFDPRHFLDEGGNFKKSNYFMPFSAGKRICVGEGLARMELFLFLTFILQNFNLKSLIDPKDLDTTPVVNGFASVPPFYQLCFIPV
CYP2C19 inh: blocks human cytochrome P450 2C19. CYP2C19 Supersomes, luciferin-H EGE luminescence, 30 min. actives 21% (n = 96,000). inhibition, % at 5 µM. P33261. AID 778;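 active = CYP2C19 inhibition above a set limit at 5 µM in the primary screen, cut at about 50% in these data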;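 also: plate controls were negative control wells for no effect and 2.5 mM tranylcypromine positive control for full effect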
hDAT+cocaine: modulates human dopamine transporter uptake under cocaine; Q01959; LLC-PK1 hDAT cells, [14C]-dopamine uptake with cocaine IC80; actives deviate in either direction; B-score at 10 µM; actives 1.3% (n = 110,000);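 active = Z score or B-score, a plate-position-corrected score, falls beyond the plate's 99.7% confidence bounds, in either direction; inactive = both scores lie inside the 99.7% bounds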;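 also: scored against the spread of the other compound wells on the same plate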
CYP2C9 inh: blocks human cytochrome P450 2C9. P11712. CYP2C9 Supersomes, luciferin-H conversion, luminescence. inhibition, % at 5 µM. actives 20% (n = 96,000). AID 777;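 active = blocking of liver enzyme CYP2C9 beyond about 50% at 5 µM, limit read from the data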
Active calls of the source: *; · = not tested or not shown. Rows were chosen to be rich in hits. Some 28% of all compounds tested hit in one or more screens of this group.

SMILES | D1 allo mod | CYP2C9 act | CYP2C19 activ | CYP2C19 inh | hDAT+cocaine | CYP2C9 inh
COC(=O)c1ccccc1NC(=O)c1sc(=S)n(C)c1N | 0.011 | 0.6 | 0.8 | 18 | 6* | 39
Cc1cccc(NC(=O)N2CCN(Cc3ccccc3)CC2)c1 | · | · | · | · | -0.19 | ·
O=C(CSc1ccccc1C(=O)NCCCN1CCCC1=O)NCc1ccco1 | -0.6 | 1.1 | 1.1 | -12 | 0.77 | -8
Cn1c(C(=O)NCCc2c[nH]c3ccccc23)cc2sccc21 | 0.0052 | 1.2 | 0.5 | 54* | 0.082 | -23
C=CCOC(=O)C(C#N)c1nc2ccccc2nc1N1CCN(c2ccccc2OC)CC1 (stereo unspecified) | 1.4 | 0.3 | 0.7 | 31 | -0.36 | 72*
COc1ccc(C2c3sc(=O)[nH]c3SC3C(=O)N(c4ccccc4)C(=O)C32)cc1 (stereo unspecified) | 1.2 | 0.2 | 0.4 | 62* | 0.72 | 81*
Cc1ccccc1OCC(=O)Nc1ccccc1CO | -0.31 | 0.8 | 0.3 | 72* | 0.15 | 19
O=C(c1cccc(C(=O)N2CCN(c3ncccn3)CC2)c1)N1CCN(c2ncccn2)CC1 | 4.2 | 0.9 | 1 | 0 | · | 13
CC(=O)N1N=C(c2cccc(Cl)c2)OC1c1ccc(C(C)C)cc1 (stereo unspecified) | · | 0.1 | 0.2 | 83* | -1.4 | 88*
O=C(c1cnc2c(c1)COc1ccc(Cl)cc1-2)c1ccccc1O | · | · | · | · | -0.034 | ·
N#Cc1cc([N+](=O)[O-])c(-n2nnc3ccccc32)c([N+](=O)[O-])c1 | · | 0.3 | 0.6 | 42 | -0.25 | 66*
C[C@H](NC(=O)OCc1ccccc1)c1nnc([C@H](Cc2ccccc2)NC(=O)OC(C)(C)C)o1 | · | · | · | · | 2.7 | ·
Cc1ccc(NC(=O)/C(=C\c2cccnc2)NC(=O)c2ccco2)cc1 | · | 0.9 | 0.9 | 6 | 0.44 | 10
CC(C)(C)NC(=O)CSc1nnc(C2CC2)n1Cc1ccccc1 | · | 0.9 | 0.9 | 13 | -1.2 | 12
Cc1nnc(SCC(=O)Nc2ccc(N3CCOCC3)cc2)n1-c1ccccc1 | · | 0.7 | 0.9 | 9 | 0.67 | 30
CCOC(=O)SC1=N/C(=C\c2ccc(N(C)C)cc2)C(=O)S1 | -0.3 | 0.3 | 0.9 | 10 | -0.37 | 68*
Cc1cc(C(=O)CSc2nnc(Nc3ccccc3)s2)c(C)n1CC1CCCO1 (stereo unspecified) | -0.48 | 0.8 | 0.9 | 9 | -0.35 | 19
CC(=O)NCCn1c(SCC(=O)OCc2ccccc2)nc2ccccc2c1=O | · | 0.5 | 0.1 | 86* | 0.011 | 52*
COC(=O)c1ccccc1S(=O)(=O)N1CCC(c2nc3ccccc3o2)CC1 | -0.73 | 0.2 | 0.1 | 87* | 0.89 | 81*
Cc1ccc(-c2noc(CCC(=O)N3CCN(c4cccc(C(F)(F)F)c4)CC3)n2)cc1 | 0.55 | 0.1 | 0.2 | 77* | 0.35 | 93*
Cc1ccc(NC(=O)CSC2=C(C#N)C(c3ccc4c(c3)OCO4)C3=C(CCCC3=O)N2)c(C)c1 (stereo unspecified) | -1.5 | 0.1 | 0.1 | 88* | 0.083 | 93*
CCOc1ccccc1-n1c(CN2CCN(C(=O)c3ccco3)CC2)nc2ccccc2c1=O | 0.4 | 0.3 | 0.4 | 57* | · | 65*
C#CCOCCOCCOCCNc1nc(N2CCN(C(=O)Cn3cc(CC(C)O)nn3)CC2)nc(N2CCN(C(=O)[C@H](C)n3cc(CCCN=C(N)N)nn3)CC2)n1 (stereo partly specified) | · | · | · | · | -0.69 | ·
CCOC(=O)N1CCC(N2C(=O)c3cc(C(=O)NC4CCCCC4)ccc3C2O)CC1 (stereo unspecified) | 0.045 | 0.5 | 0.8 | 24 | 0.74 | 48
O=C(Nc1cccc2cccnc12)c1ccc2c(c1)OCCO2 | · | 2* | 0.6 | 38 | 1.4 | -102
SMILES | D1 allo mod | CYP2C9 act | CYP2C19 activ | CYP2C19 inh | hDAT+cocaine | CYP2C9 inh
Cc1nc2c(ccc3nc(NC(=O)C(c4ccccc4)c4ccccc4)sc32)s1 | · | · | · | · | 0.049 | ·
O=C(N/N=C\c1cc(Br)cs1)C1COc2ccccc2O1 (stereo unspecified) | · | 0.9 | 0.9 | 10 | -0.09 | 13
CC(=O)Nc1cc2c(cc1Br)OCCO2 | · | 1.3 | 1.1 | -6 | -0.82 | -28
CNC(=O)CSc1nnnn1CCCOC | -0.068 | 1.3 | 1.1 | -6 | 0.04 | -26
CCOC(=O)C1CCN(C(=O)CNS(=O)(=O)c2cccs2)CC1 | 0.078 | 0.9 | 0.7 | 31 | -1.4 | 6
CC(C)=CCCC(C)NC(=O)NC1CCCCC1 (stereo unspecified) | 0.17 | · | · | · | 1.5 | ·
COc1ccccc1NC(=O)N1c2ccc(F)cc2CCC1C (stereo unspecified) | 0.31 | 1 | 1 | 4 | -2.3 | 1
CCOc1ccc(S(=O)(=O)NCc2ccccn2)cc1 | · | 1.4 | 0.3 | 74* | 0.19 | -40
CCOC(=O)c1cnc(SC)nc1Oc1cccc(NS(=O)(=O)c2ccc(F)cc2)c1 | · | 0.2 | 0.7 | 26 | 1.4 | 77*
CCOc1ccccc1NC(=O)CSCC(=O)Nc1ccccc1 | · | 2.6* | 0.1 | 93* | 0.44 | -159
CN=Cc1cc(-c2ccccc2)sc1O | 1.8 | 1.3 | 0.8 | 24 | -0.39 | -28
COC(=O)CSC1=C(C#N)C(c2ccc3c(c2)OCO3)C2=C(CCCC2=O)N1 (stereo unspecified) | · | 0.1 | 0.3 | 74* | -0.12 | 86*
O=C(NCCN1C(=O)CSC1=O)c1ccccc1 | 0.23 | 1.1 | 1 | -1 | -0.36 | -14
COc1ccc(C2=NOC(C(=O)N3CCCc4ccccc43)C2)cc1 (stereo unspecified) | · | 2.2* | 0.8 | 16 | 2.3 | -123
Clc1ccsc1-c1csc(-c2cccnc2)n1 | · | 0.9 | 0.4 | 62* | -0.16 | 6
C=CCSc1nnc(NC(=O)c2cccc(S(=O)(=O)N3CCOCC3)c2)s1 | -0.056 | 0.9 | 1.1 | -12 | -0.036 | 9
CN(C(=O)CCN1C(=O)C(C)(C)Nc2ccccc21)c1ccccc1 | -0.97 | 0.7 | 0.2 | 76* | -0.0058 | 29
CCn1c(SCC(=O)N(C(C)C)C(C)C)nnc1-c1cc2ccccc2cc1O | -0.88 | 0.4 | 0.4 | 65* | -0.67 | 57*
COc1ccc2nc(SCC(=O)Nc3cc(C)on3)[nH]c2c1 | · | 0.6 | 0.6 | 43 | 1.1 | 39
COc1cc(OC)c(NS(=O)(=O)c2coc(C(N)=O)c2)cc1Cl | -1.2 | 0.8 | 0 | 96* | -0.8 | 17
COC(=O)c1cc(S(=O)(=O)N2CCOCC2)c(N2CCOCC2)cc1N1CCOCC1 | -0.16 | 0.2 | 0.6 | 41 | -0.036 | 76*
O=C(c1ccc(CSCc2ccccc2F)o1)N1CCN(c2ccc(N3CCOCC3)nn2)CC1 | 0.32 | 0.5 | 0.4 | 60* | 3.4* | 50*
CC1(C)CC(=O)C2=C(C1)OC(N)=C(C#N)C2C#Cc1ccccc1 (stereo unspecified) | 1.2 | 0.3 | 0.8 | 15 | 0.45 | 69*
CON1C(=O)C(=O)N(OC)C(C)(C)C1C (stereo unspecified) | · | 1 | 1 | 1 | -0.83 | 3
Cc1nc(OCc2ccccc2)c2sc3nc4c(cc3c2n1)COC(C)(C)C4 | · | 0.8 | 0.8 | 25 | 0.041 | 20
Cc1ccccc1OCC(=O)Nc1cccc2nsnc12 | · | · | · | · | -0.86 | ·
O=C(NCc1cccnc1)C1c2ccccc2C(=O)N1Cc1ccccc1 (stereo unspecified) | · | 0.8 | 0.4 | 63* | -1.1 | 22

Screening results as filed in PubChem.
